An excerpt weighted towards active compounds, which were near 11% of everything screened.
HCV inh: HCV inhibition. Potency, µM (titrated, usually from 41.8 µM), usual class: inhibitors. 340,000 tested, 3.4% active. AID 651820. Huh7.5.1 HCVcc-Cre infection, luciferase reporter, 44 h
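Cells seeded at 1,000/well and cultured 4 h, then compounds added followed by HCVcc-Cre virus (~0.5 moi). After 44 h further culture, luciferase substrate was added, plates held 15 min at room temperature, and luminescence read for 15 sec.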
Pf growth 96h: P. falciparum growth inhibition at 96 hours; P. falciparum luciferase reporter growth, 96 h; Potency, µM (titrated, usually from 28.7 µM), hits mostly inhibitors; 320,000 tested, 6.9% active
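Delayed-death screen, second-generation endpoint: infected erythrocytes, 2% hematocrit, 0.05% parasitemia final; 96 hours at 37 C, 5% CO2; luciferase detection reagent; luminescence decrease equals reduced growth.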
Pf growth 48h: inhibits P. falciparum growth in the first generation, 48 h. P. falciparum luciferase growth in erythrocytes, 48 h. Potency, µM (top dose mostly 28.7 µM), usual class: inhibitors. 310,000 tested, 5.9% active. AID 504832
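Luciferase-expressing parasites in RBCs, 2% Hct / 0.1% parasitemia final; RPMI 1640 + 0.5% Albumax; 37 C, 5% CO2, one generation; luminescence read-out, lower signal = inhibition.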
AMA1 RON2 block: inhibitors of Plasmodium falciparum AMA1-RON2 interaction; AID 720542; 360,000 tested, 0.2% active; AlphaScreen AMA1-biotinylated RON2 peptide binding; Potency, µM (top dose mostly 58.2 µM), most hits filed as inhibitors; note: nearly all actives have a fitted effect of over 45% in size
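AMA1 (3D7) with his tag at 25 nM final met compounds first, then biotinylated RON2 peptide at 25 nM; detection used donor plus acceptor beads, 10 µg/mL apiece, read by AlphaScreen after 30 min at room temperature.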
Of the large screens only hits and unclear results are named; the others gave an inactive call. Calls come from the whole dose curve; as a rule, active = well fitted curve in the direction sought with a large enough effect; inconclusive = small, poorly fitted or top-dose-only effect, or another doubt; inactive = no such curve, though single readings can be large; an effect the other way counts as inactive or inconclusive.

COC(=O)CN(C#N)c1nc(N(C)C)nc(N(C)C)n1	Pf growth 96h 4.15µM
Cc1ccc(-c2nnc3ccc(SCC(=O)Nc4cc(C)on4)nn23)cc1	Pf growth 48h inconclusive
N#C/C(=C\Nc1ccc2cn[nH]c2c1)c1nc(-c2ccc(Cl)cc2)cs1	HCV inh inconclusive, Pf growth 96h 4.15µM, Pf growth 48h inconclusive
N[C@@H](Cc1ccccc1)C(=O)N1CCC(C(=O)N[C@@H](Cc2c[nH]c3ccccc23)C(=O)O)CC1	none
O=C(N/N=C/c1ccccc1Cl)c1[nH]c2ccc(Br)cc2c1-c1ccccc1	HCV inh 4µM, Pf growth 96h inconclusive
CCN(CC)S(=O)(=O)c1cccc(C(=O)N[C@H](C(=O)Nc2nc3ccc(F)cc3s2)C(C)C)c1	HCV inh inconclusive, Pf growth 96h 2.6µM, Pf growth 48h 13µM
O=C(NS(=O)(=O)Nc1ccccn1)c1c[nH]c2ccccc12	none
C=CCn1c(O)c(N=NC(=S)Nc2ccccc2C)c2cc(S(=O)(=O)N3CCOCC3)ccc21	HCV inh inconclusive, Pf growth 96h 13µM, Pf growth 48h 2.9µM
CCN(Cc1ccc(O)cc1)CC1CCCN(CCc2cccc(F)c2)C1 (stereo not drawn)	HCV inh 8.9µM, Pf growth 96h 12µM, Pf growth 48h 2.3µM
NS(=O)(=O)c1cccc(C(=O)N2CCCc3ccccc32)c1	none (no result: HCV inh, Pf growth 96h, Pf growth 48h)
Cc1cc(=O)oc2cc(OCC(=O)NC3(C#N)CCCCC3)ccc12	none (no result: HCV inh, Pf growth 96h, Pf growth 48h)
CCC1CCCCN1CCNC(=O)CCS(=O)(=O)c1ccc(Br)cc1 (stereo not drawn)	Pf growth 96h 3.29µM, Pf growth 48h inconclusive
N#Cc1ccccc1Cn1cc(C(=O)c2cccs2)c2ccccc21	Pf growth 48h 15µM
CCn1c(SCC(=O)N2CCCCCC2)nc2c(c1=O)SCC2	Pf growth 96h 5.9µM (no result: HCV inh)
C[C@]12CCC(=O)C=C1CCC1C2CC[C@@]2(C)C1CC[C@@H]2O (stereo partly drawn)	none (no result: Pf growth 96h, Pf growth 48h)
O=C(NCC(c1ccco1)N1CCCC1)c1ccccc1F (stereo not drawn)	none (no result: Pf growth 96h)
Cc1nn(-c2ccccc2)c(C)c1/C=N/NC(=O)c1cc(C(C)(C)C)[nH]n1	HCV inh inconclusive, Pf growth 96h inconclusive, Pf growth 48h inconclusive
CC(NC(=O)Cn1ccsc1=N)C12CC3CC(CC(C3)C1)C2 (stereo not drawn)	Pf growth 96h inconclusive, Pf growth 48h inconclusive
CN(Cc1ccc(Cl)cc1)C(=O)c1ccc2ccccc2n1	none
COc1ccccc1NC(=O)CSC1=NC(=O)C(Cc2ccccc2)C(=O)N1 (stereo not drawn)	Pf growth 96h inconclusive
COc1ccc(N(CC(=O)NCc2ccccc2OC)S(=O)(=O)c2ccc(C)cc2)cc1Cl	Pf growth 48h inconclusive
CC(=O)O[C@]1(C(C)=O)CCC2C3C=C(C)C4=CC(=O)CC[C@]4(C)C3CC[C@@]21C (stereo partly drawn)	HCV inh inconclusive, Pf growth 96h inconclusive, Pf growth 48h inconclusive
Cc1ccc(C)c(N2C(=O)c3cc(N4CCOCC4)c([N+](=O)[O-])cc3C2=O)c1	none
CC[n+]1c(/C=C(\C)SC)sc2ccccc21	HCV inh inconclusive, Pf growth 96h inconclusive, Pf growth 48h 0.294µM
COc1ccc(N(C(=O)CCl)C(C)(C(=O)Nc2c(C)cccc2C)c2ccccn2)cc1 (stereo not drawn)	Pf growth 96h inconclusive, Pf growth 48h 4.65µM
CN(C)CCn1cnc2c(c1=N)C(c1ccccc1)c1ccc3ccccc3c1O2 (stereo not drawn)	HCV inh 12.6µM, Pf growth 96h 5.22µM, Pf growth 48h 5.22µM
O=C(c1ccc(-c2ccc([N+](=O)[O-])cc2)o1)N1CCCCCCC1	HCV inh inconclusive
C/C(=N\NC(=O)c1cccc(C)c1)c1cccc(NC(=O)c2ccco2)c1	none
CCOC(=O)Cc1ccc(NC(=O)c2ccc(C(C)(C)C)cc2)cc1	HCV inh 7.08µM, Pf growth 48h 4.15µM (no result: Pf growth 96h)
Cc1ccccc1CNS(=O)(=O)c1c(C(=O)N2CCCCC2)c(C)n(C)c1C	none
CCn1c(O)c(N=NC(=O)c2ccc(CSc3nncn3C)cc2)c2ccccc21	HCV inh inconclusive, Pf growth 96h 12µM, Pf growth 48h 10µM
CC(C)Cn1nc(NC(=O)c2ccco2)c2cc3ccccc3nc21	HCV inh inconclusive, Pf growth 96h inconclusive
NS(=O)(=O)c1ccc(N=Nc2c(=O)[nH]n3c(=O)c4c([nH]c23)CCCC4)cc1	HCV inh inconclusive, Pf growth 96h 2.3µM, Pf growth 48h inconclusive
Cc1oc(-c2cc(F)ccc2F)nc1CN1CCN(c2cnccn2)CC1	Pf growth 96h inconclusive, Pf growth 48h 13.1µM
Cc1ccc2c(c1)NC(=O)CC(c1ccccc1)=N2	HCV inh 3.16µM
Cc1[nH]c2ccccc2c1/C=N/NC(=O)c1cc(-c2cccs2)[nH]n1	HCV inh 11.2µM, Pf growth 96h inconclusive
COc1ccc(N2CCc3c(C)nc4c(OC)cccc4c32)cc1	HCV inh inconclusive, Pf growth 96h inconclusive, Pf growth 48h inconclusive
O=C(Nc1ccccc1)c1cccc(C(F)(F)F)c1	none
CCc1ccc2[nH]c(=O)c(-c3ccccc3)c(O)c2c1	Pf growth 96h inconclusive
C=CCN1C(=O)C(CC(=O)Nc2ccc(OCCC)cc2)N(CCCN2CCN(Cc3ccccc3)CC2)C1=S (stereo not drawn)	HCV inh 10µM, Pf growth 96h inconclusive, Pf growth 48h inconclusive, AMA1 RON2 block inconclusive
O=C(COc1ccc([N+](=O)[O-])cc1)N1CCN(c2nnc(-c3ccccc3)c3ccccc23)CC1	HCV inh 13µM
CCOc1ccc(Nc2ncnc3c2cnn3C)cc1	none
COc1cc(NC(=O)COc2ccccc2[N+](=O)[O-])ccc1NC(=O)c1ccco1	none
CC(C)CCNC(=O)CCCCn1c(=O)[nH]c2ccsc2c1=O	none
S=C(N/N=C/c1ccco1)NC1CC2CCC1C2 (stereo not drawn)	HCV inh inconclusive, Pf growth 96h 5.2µM (no result: Pf growth 48h)
COc1ccc2cc(CN(CCCN3CCOCC3)Cc3nnnn3C3CCCC3)c(=O)[nH]c2c1	Pf growth 96h 5.22µM, Pf growth 48h 10.4µM
COc1cc(NC(=S)N2CCC(C(N)=O)CC2)c(OC)cc1Cl	none
COC(=O)[C@@](C)(O)C1(C(=O)SC(C)(C)C)CC1	none (no result: Pf growth 96h, Pf growth 48h)
CC1CCN(CC(O)CN2c3ccccc3Sc3ccccc32)CC1 (stereo not drawn)	HCV inh inconclusive, Pf growth 48h inconclusive
CCOc1ccc(-n2c(C)c(C(C)=O)c3cc(OCC(N)=O)ccc32)cc1	Pf growth 48h 13µM
Cc1[nH]nc(N=CC2=C(O)CC(c3ccco3)CC2=O)c1-c1ccccc1 (stereo not drawn)	HCV inh inconclusive, Pf growth 96h 7.4µM, Pf growth 48h inconclusive
CCCCNC(=O)COC(=O)c1ccccc1F	none
CC(C)Cn1c(SCC(=O)NC(=O)NC2CCCC2)nc2ccccc21	HCV inh 11µM, Pf growth 48h inconclusive
CC(=O)Nc1ccc(NC(=O)c2ccc(CN3CCc4ccccc4C3)cc2)cc1	Pf growth 96h 9.3µM, Pf growth 48h inconclusive

Screening data as filed in PubChem.
